The text below walks through data of PubChem BioAssay.

Values without a mark were called inactive. The rule behind the calls is not given here.

The target of this assay is Pantothenate synthetase (Mycobacterium tuberculosis (strain ATCC 25618 / H37Rv)) (UniProt P9WIL5). In words: Recombinant Mtb pantothenate synthetase (PanC) inhibitors, coupled enzyme, confirmatory (AID 375).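 Note: 0% = full reaction with vehicle and 100% = no enzyme background.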 Conditions: coupled enzyme assay; at 10 µM, stronger effect = higher value.
Sequence of Pantothenate synthetase (Mycobacterium tuberculosis (strain ATCC 25618 / H37Rv)) (P9WIL5 whole entry, looked up): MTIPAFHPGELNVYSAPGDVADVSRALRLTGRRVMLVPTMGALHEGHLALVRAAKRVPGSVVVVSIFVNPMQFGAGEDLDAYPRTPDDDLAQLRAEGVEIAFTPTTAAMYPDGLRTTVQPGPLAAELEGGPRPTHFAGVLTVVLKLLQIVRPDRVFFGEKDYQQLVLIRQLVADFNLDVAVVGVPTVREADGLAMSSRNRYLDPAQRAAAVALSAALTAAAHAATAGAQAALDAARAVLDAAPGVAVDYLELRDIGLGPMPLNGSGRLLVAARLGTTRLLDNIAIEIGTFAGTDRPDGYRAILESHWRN
Usually inhibition stands for how much of the control response was suppressed. Take `C=C(C)Cn1c(-c2ccccc2)nc2ccccc21`: the inhibition is 0%.
`Cc1oc2c(c1C(=O)NCc1ccccc1)CCCC2`: the inhibition was 0%.
As for `COc1ccc(CNc2nc(NCc3ccc(OC)cc3)n(S(C)(=O)=O)n2)cc1`, the inhibition is 0%.
Take `CC12CN3CC(C)(CN(C1)C3c1ccc(Br)cc1)C2` (stereo not drawn): the inhibition is 0%.
Consider `CCn1c(C(=O)N2CCCC(C(=O)NCCCc3ccccc3)C2)cc2sccc21` (stereo not drawn), for which the inhibition is 0%.
`Cc1ccc(C2c3sc(=O)[nH]c3SC3C(=O)NC(=O)C32)cc1` (stereo not drawn): the inhibition is 0%.
For the compound `Cc1ccc2nc(CSc3nnc(-c4ccco4)n3-c3ccccc3)cc(=O)n2c1`, the inhibition is 4%.
Regarding `CC(Oc1ccc(Cl)cc1Cl)C(=O)Nc1ncccn1` (stereo not drawn), the inhibition is 0%.
On to `O=C(c1cnccn1)N(c1ccccc1)C1(C(=O)NC2CCCC2)CCCCC1`, for which the inhibition is 0%.
As for `Cc1nc2ccc(NC(=O)NCc3ccco3)cc2s1`, the inhibition was 0%.
Consider `CC(C)CCn1c(N)c(S(=O)(=O)c2cccs2)c2nc3ccccc3nc21`, for which the inhibition was 0%.
As to `CCn1cc(C(=O)N=c2sc3ccccc3n2C)c(=O)c2ccc(C)nc21`, the inhibition is 0%.
In the case of `Cn1c(=O)n(CCC(=O)O)c2ccccc21` it was 7%; in that of `CC12CN3CC(C)(CN(C1)C3c1cc(Br)ccc1O)C2=O` (stereo not drawn), 0%.
`CCCN1CCN(CCCNC(=O)Cn2ncc3c4ccccc4n(C)c3c2=O)CC1`: the inhibition was 3%.
`Cc1ccc(CSc2nc3c(c(=O)[nH]2)CCC3)cc1`: the inhibition is 1%.
For `Cc1ccc(NC2=NC3(CCCCC3)N=C(N)N2)c(C)c1`, the inhibition is 3%.
Next, `CC(=O)[C@H]1[C@H](C#N)C[C@H]2[C@@H]3CC=C4C[C@@H](O)CC[C@]4(C)[C@H]3CC[C@@]21C`: 0%; `COC(=O)c1ccc(NC(=O)C2CC(=O)N(c3cc(C)ccc3C)C2)cc1` (stereo not drawn): 5%; `Cc1ccc(C)c(N2C(=O)CN=C2Nc2ccccc2Cl)c1`: 4%.
With `O=c1oc2ccccc2n1CCn1c2ccccc2c2nc3ccccc3nc21`, the inhibition is 0%.
As to `Cn1cc(C(=O)c2ccc(F)cc2)cc1-c1nc2ccccc2n1C`, the inhibition is 6%.
Regarding `CC1=C(C(=O)OCc2ccccc2)C(c2ccc(C)o2)C2=C(CCCC2=O)N1` (stereo not drawn), the inhibition was 4%.
